Among all 370,000 compounds or so, about 4,100 (1.1%) were called active. Many of the other results were omitted from the sample, so actives are more common in it than they were. A number with no mark means an inactive call.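 The calls were made as follows: active = inhibition above the mean over all tested compounds plus 3 SD (cut at about 3.6% in these data); inactive = the rest.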
test: relief of DAX-1 repression of SF-1 activity – cell-based, luminescence, SF-1 (NR5A1), full-length DAX-1, primary screen (AID 652010); conditions: HEK293T StAR-luciferase reporter, SF-1/DAX-1 repression relief; at 6.8 µM; stronger effect = higher value;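 also: 0% = DAX-1 cells with DMSO and 100% = cells lacking DAX-1 with DMSO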

| Compound | inhibition |
| --- | --- |
| COc1ccc(-c2csc3nc(-c4ccccc4F)oc(=O)c23)cc1OC | -0.99% |
| CC(=O)Nc1cccc(C(=O)OCC(=O)c2ccc3c(c2)OCO3)c1 | 13.7% (active) |
| O=C(NN=CC=Cc1ccccc1)C(O)C(O)C(=O)NN=CC=Cc1ccccc1 (stereo not given) | 0.1% |
| CN1[C@H](Cc2ccccc2)COc2cccc(N3CCSCC3)c2S1(=O)=O | -1% |
| CCCc1cc(C(=O)Nc2ccc(Cl)cn2)cs1 | 16.1% (active) |
| CC(=O)Nc1cccc(-c2csc(Nc3cccc(C)n3)n2)c1 | 4.69% (active) |
| CCC(C)[C@@H](C(=O)OC)N(CCc1cn(Cc2ccccc2)nn1)S(=O)(=O)c1ccccc1Br (stereo not given in full) | -0.61% |
| COc1cccc(N2CCN(CC(=O)N(C)Cc3ccc(F)cc3)CC2)c1 | -0.23% |
| C[C@@H]1ON(C)[C@H]2C[C@H]3c4[nH]c5cccc(-c6ccc7c(c6)OCO7)c5c4CCN3C[C@@H]12 | 0.45% |
| CC(=O)c1nn(-c2ccc(C)cc2)cc1C(=O)c1cccc(Br)c1 | -0.24% |
| CN[C@H]1C[C@H]2c3cc(N4CCOCC4)ccc3CCN2C[C@H]1[C@H](C)O | -0.26% |
| N#Cc1cccc(OC(=O)c2ccc3c(=O)n4c(nc3c2)CCC4)c1 | -0.02% |
| CN(C)C(=O)CSc1n[nH]c(-c2ccco2)n1 | -0.67% |
| COc1ccc2cc(C(=O)C3CCCN(C(=O)c4sc(C)nc4C)C3)ccc2c1 (stereo not given) | 0.57% |
| Cc1ccc(S(=O)Cc2ccc(C(=O)N3CCN(C4CCCCC4)CC3)o2)cc1 (stereo not given) | 5.98% (active) |
| CCOc1ccc(NC(=O)COc2ccc(S(=O)(=O)N3CCCC3)cc2)cc1 | -0.61% |
| COc1ccc(-c2csc(-c3cccs3)n2)cc1OC | 7.97% (active) |
| CC(C)(C)NS(=O)(=O)NC(=O)C1=C(N2CCCC2)COC1=O | 0.57% |
| O=C(Nc1cc(-c2nc3ncccc3o2)ccc1Cl)c1ccco1 | -1.38% |
| CC(C)C(C)NC(=O)COc1ncnc2ccccc12 (stereo not given) | -0.45% |
| Cc1c(N=Nc2ccc(N(C)C)cc2)c(=O)n(-c2ccccc2)n1C | 4.03% (active) |
| C[C@@H]1ON(C)[C@H]2C[C@H]3c4cc(N5CCOCC5)ccc4CCN3C[C@@H]12 | 0.27% |
| COc1cc(SC)ccc1C(=O)Nc1nc(C)cs1 | -3.74% |
| CN(CCO)c1cccc2c1S(=O)(=O)N(Cc1cn(Cc3ccc(C(F)(F)F)cc3)nn1)Cc1ccccc1O2 | -1.1% |
| O=C(N/N=C/C=C/c1ccco1)c1cccs1 | 0.78% |
| COC(=O)C1[C@H]2SC(C)(C)C(C(=O)OC)N2C(=O)N1Cc1nc2ccccc2s1 (stereo not given in full) | -0.17% |
| CCCCCCCCN1C(=O)[C@@H](CC(=O)NCCCC)C[C@@]2(C(=O)OC)C1=C[C@H](C(C)(C)C)O[C@@H]2C | 1.52% |
| COc1ccc(-c2ccc(CN3C(C(C)C)C(=O)N(Cc4cn(CC5CCCCC5)nn4)CCS3(=O)=O)cc2)cn1 (stereo not given) | -0.19% |

| Compound | inhibition |
| --- | --- |
| COC(=O)C1CN(CCc2ccccc2)CCS(=O)(=O)N1Cc1cccc(Cl)c1 (stereo not given) | -1.7% |
| O=C(NN=Cc1ccco1)C(=O)Nc1ccc(Cl)c([N+](=O)[O-])c1 | 0.2% |
| CC(OC(=O)Cc1ccc(F)cc1)C(=O)N1CCc2ccccc21 (stereo not given) | 0.95% |
| COc1ccccc1N(C)S(=O)(=O)c1ccc(C(=O)NC2CCCCCC2)cc1 | -0.26% |
| CCOc1ccc(N2CC(C(=O)NCc3ccccn3)CC2=O)cc1 (stereo not given) | -0.17% |
| CC(C)(C)c1ccc(CSc2nnc(-c3cccs3)o2)cc1 | -0.57% |
| COc1ccc2nc(-c3ccccn3)ccc2c1 | 15.7% (active) |
| O=S1(=O)c2ccc(Br)cc2OC[C@H](Cc2ccccc2)N1Cc1cn(Cc2ccccc2)nn1 | 0.43% |
| COCCCNC(=O)CN1C(=O)CSc2ccc(S(=O)(=O)N3CCOCC3)cc21 | 0.4% |
| COc1cccc(CNC(=O)[C@H]2CCCN2C(=O)[C@H]2CCCN2C(=O)C2CCCCC2)c1 | -1.49% |
| Cc1cccc(N(CC(=O)Nc2ccc(-c3nc4ccc(C)cc4s3)cc2)S(C)(=O)=O)c1 | 1.57% |
| COc1cccc(NC(=O)COc2cccnc2[N+](=O)[O-])c1 | 1.83% |
| CCOC(=O)C1CCCN(C(=O)c2cc(-c3cccs3)oc2C)CC1 (stereo not given) | -0.69% |
| Cc1ccccc1OCC(=O)Nc1ccc2c(c1)ncn2C | 4.8% (active) |
| CCN(C(=O)CSc1cccc[n+]1[O-])c1ccccc1 | -1.71% |
| O=C1CC[C@@H](COc2ccc3[nH]cc(-c4ccccc4)c3c2-c2ccccc2)N1 | -0.82% |
| O=C(Nc1ccn(Cc2ccccc2)n1)c1n[nH]c([N+](=O)[O-])c1Cl | 5.27% (active) |
| CC1CCN(C(=O)COC(=O)c2cc(=O)[nH]c3ccccc23)CC1 | 9.38% (active) |
| Cc1cc(C)cc(N(CCC#N)C(=O)CN2C(=O)NC3(CCCC3)C2=O)c1 | -0.09% |
| C=CC1=CCN(S(=O)(=O)C(C)(C)C)[C@@H]1CCO | -0.3% |
| CC1CCN(c2ccc(C(=O)O)cc2NS(=O)(=O)c2ccc(Br)s2)CC1 | -1.22% |
| COC(=O)c1cc(S(=O)(=O)N2CCN(C(=O)C3CCCO3)CC2)cn1C (stereo not given) | 0.73% |
| C=CCN1[C@@H](Cc2ccccc2)COc2cccc(N3CCSCC3)c2S1(=O)=O | 0.68% |
| O=C1C(=O)N(c2ccccc2)C(c2ccccc2)C1c1ccccc1 (stereo not given) | -0.52% |
| CCOc1cc(/C=N/NC(=O)c2ccc(CSc3nncn3C)cc2)ccc1OCC(=O)N1CCOCC1 | 0.55% |
| O=C(CSc1nnc2ccccn12)c1ccccc1 | 4.08% (active) |
| COc1ccc(CNC(=O)c2ccc3oc(C(C)C)nc3c2)cc1 | 3.41% |

From PubChem BioAssay AID652010 (The Scripps Research Institute Molecular Screening Center, 2013)
